Laboratory results published in the supplement of paper PMC11732987, “Enantioselective OTUD7B fragment discovery through chemoproteomics screening and high-throughput optimisation” (Communications Chemistry, 2025).

Key:
Experiment in all cases: log2 ratio of Biotin-Ahx-Ub-VS probe labelling (fragment/DMSO); higher = less target engagement (more negative = stronger competition), active = hit call of the paper (q ≤ 0.05, log2 ratio ≤ -1)
Settings in all cases: compound concentration: 200 uM; treatment time: 3 h
OTUD6B = biological target: T1, OTUD6B (UniProt Q8N6M0)
T1 sequence (whole entry): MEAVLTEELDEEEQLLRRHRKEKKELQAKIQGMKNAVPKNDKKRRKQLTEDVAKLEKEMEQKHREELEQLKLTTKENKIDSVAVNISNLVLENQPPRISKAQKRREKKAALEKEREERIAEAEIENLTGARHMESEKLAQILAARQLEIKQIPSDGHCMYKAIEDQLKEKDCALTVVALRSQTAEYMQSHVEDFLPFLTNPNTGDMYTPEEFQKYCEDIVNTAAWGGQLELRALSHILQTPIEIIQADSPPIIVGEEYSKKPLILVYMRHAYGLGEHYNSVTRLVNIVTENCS
Summary of the method: (§1)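 Fragment (200 µM) or vehicle was incubated for 3 h with triplicate HEK293T lysate samples of 495 µg, which were then treated with Biotin-Ahx-Ub-VS at 0.5 µM final for 1 h. Labelled DUBs were enriched on NeutrAvidin, digested with LysC and trypsin, and analysed by diaPASEF LC-MS/MS. Values are average log2 fragment/vehicle ratios from an unpaired t-test on global-median-normalised Spectronaut label-free quantities, using proteins with ≥2 unique peptides.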

OTUD7B = biological target: T2, OTUD7B (UniProt Q6GQQ9)
T2 sequence (whole entry): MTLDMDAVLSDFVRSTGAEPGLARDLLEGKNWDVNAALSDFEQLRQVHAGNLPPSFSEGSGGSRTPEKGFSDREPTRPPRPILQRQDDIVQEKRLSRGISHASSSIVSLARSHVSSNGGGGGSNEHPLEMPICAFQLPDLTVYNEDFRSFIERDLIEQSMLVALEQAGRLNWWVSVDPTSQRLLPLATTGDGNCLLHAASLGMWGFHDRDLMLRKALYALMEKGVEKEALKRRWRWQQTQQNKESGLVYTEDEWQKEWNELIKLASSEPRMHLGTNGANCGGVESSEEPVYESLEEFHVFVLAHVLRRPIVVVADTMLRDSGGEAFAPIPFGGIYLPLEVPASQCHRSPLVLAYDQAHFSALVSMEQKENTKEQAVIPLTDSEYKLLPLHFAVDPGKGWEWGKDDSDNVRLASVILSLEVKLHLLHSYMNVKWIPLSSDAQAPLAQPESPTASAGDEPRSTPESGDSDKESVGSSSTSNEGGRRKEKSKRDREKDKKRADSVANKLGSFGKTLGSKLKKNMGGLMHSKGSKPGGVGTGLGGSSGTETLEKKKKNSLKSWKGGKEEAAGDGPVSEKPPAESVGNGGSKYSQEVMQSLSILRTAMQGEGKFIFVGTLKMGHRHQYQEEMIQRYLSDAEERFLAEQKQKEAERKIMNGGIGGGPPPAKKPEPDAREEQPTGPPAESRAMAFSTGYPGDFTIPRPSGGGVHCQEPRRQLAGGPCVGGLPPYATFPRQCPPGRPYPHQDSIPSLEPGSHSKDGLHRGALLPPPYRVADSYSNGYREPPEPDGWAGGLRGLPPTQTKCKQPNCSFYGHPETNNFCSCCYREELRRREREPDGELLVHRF
Summary of the method: as §1

PRPF8 = PRPF8 (UniProt Q6P2Q9)
Summary of the method: as §1

PSMD7 = biological target: T3, PSMD7 (UniProt P51665)
T3 sequence (whole entry): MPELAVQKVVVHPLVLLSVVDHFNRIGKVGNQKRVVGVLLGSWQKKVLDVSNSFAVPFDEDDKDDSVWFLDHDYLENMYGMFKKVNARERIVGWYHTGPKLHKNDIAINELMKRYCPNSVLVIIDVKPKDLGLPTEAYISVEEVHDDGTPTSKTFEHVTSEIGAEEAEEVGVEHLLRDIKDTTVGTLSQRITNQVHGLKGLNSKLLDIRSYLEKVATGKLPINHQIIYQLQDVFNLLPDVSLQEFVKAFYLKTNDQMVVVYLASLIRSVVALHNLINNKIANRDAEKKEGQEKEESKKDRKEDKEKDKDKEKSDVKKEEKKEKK
Summary of the method: as §1

UCHL1 = UCHL1 (UniProt P09936)
UCHL1, sequence (P09936 whole entry, looked up): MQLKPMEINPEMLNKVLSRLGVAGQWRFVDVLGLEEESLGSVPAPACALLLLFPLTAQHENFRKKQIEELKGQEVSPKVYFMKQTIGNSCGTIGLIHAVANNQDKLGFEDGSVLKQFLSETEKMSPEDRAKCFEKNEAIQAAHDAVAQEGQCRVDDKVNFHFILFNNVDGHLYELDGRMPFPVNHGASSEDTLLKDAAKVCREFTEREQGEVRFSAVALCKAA
Summary of the method: as §1

UCHL3 = biological target: T4, UCHL3 (UniProt P15374)
T4 sequence (whole entry): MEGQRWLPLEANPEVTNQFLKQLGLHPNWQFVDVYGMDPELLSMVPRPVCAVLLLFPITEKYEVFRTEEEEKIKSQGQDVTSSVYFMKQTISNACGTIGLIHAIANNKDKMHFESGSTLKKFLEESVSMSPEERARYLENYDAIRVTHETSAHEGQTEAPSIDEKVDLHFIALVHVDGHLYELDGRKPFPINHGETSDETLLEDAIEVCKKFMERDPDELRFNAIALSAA
Summary of the method: as §1

UCHL5 = biological target: T5, UCHL5 (UniProt Q9Y5K5)
T5 sequence (whole entry): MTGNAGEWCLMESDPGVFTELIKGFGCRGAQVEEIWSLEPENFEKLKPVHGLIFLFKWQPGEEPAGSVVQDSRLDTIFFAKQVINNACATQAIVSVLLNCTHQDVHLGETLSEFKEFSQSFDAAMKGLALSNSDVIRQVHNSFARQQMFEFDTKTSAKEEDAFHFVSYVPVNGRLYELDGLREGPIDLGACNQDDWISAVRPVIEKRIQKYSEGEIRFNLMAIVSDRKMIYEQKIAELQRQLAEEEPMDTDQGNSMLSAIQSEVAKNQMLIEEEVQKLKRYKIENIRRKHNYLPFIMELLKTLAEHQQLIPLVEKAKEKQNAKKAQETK
Summary of the method: as §1

USP10 = USP10 (UniProt Q14694)
USP10, sequence (Q14694 whole entry): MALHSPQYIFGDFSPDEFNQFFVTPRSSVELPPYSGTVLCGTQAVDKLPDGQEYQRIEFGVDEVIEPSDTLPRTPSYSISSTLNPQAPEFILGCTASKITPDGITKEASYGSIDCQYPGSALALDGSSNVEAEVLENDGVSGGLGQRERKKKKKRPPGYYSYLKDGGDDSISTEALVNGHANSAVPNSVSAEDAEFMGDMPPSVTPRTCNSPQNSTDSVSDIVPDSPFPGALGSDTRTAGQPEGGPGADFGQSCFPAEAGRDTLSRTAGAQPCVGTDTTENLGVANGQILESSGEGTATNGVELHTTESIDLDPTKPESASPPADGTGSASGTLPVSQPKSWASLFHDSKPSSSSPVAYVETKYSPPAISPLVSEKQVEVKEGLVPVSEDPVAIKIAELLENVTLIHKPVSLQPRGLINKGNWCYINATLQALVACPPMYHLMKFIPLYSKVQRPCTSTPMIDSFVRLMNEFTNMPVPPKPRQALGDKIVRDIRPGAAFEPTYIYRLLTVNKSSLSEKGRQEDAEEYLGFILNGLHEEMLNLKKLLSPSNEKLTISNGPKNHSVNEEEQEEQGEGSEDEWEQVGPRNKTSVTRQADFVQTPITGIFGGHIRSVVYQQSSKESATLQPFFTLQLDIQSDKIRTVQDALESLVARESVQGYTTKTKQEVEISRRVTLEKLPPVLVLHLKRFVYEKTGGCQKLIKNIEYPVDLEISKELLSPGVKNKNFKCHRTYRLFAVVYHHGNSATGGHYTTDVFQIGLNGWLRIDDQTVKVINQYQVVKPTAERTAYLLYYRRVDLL
Summary of the method: as §1

USP15 = biological target: T6, USP15 (UniProt Q9Y4E8)
T6 sequence (whole entry): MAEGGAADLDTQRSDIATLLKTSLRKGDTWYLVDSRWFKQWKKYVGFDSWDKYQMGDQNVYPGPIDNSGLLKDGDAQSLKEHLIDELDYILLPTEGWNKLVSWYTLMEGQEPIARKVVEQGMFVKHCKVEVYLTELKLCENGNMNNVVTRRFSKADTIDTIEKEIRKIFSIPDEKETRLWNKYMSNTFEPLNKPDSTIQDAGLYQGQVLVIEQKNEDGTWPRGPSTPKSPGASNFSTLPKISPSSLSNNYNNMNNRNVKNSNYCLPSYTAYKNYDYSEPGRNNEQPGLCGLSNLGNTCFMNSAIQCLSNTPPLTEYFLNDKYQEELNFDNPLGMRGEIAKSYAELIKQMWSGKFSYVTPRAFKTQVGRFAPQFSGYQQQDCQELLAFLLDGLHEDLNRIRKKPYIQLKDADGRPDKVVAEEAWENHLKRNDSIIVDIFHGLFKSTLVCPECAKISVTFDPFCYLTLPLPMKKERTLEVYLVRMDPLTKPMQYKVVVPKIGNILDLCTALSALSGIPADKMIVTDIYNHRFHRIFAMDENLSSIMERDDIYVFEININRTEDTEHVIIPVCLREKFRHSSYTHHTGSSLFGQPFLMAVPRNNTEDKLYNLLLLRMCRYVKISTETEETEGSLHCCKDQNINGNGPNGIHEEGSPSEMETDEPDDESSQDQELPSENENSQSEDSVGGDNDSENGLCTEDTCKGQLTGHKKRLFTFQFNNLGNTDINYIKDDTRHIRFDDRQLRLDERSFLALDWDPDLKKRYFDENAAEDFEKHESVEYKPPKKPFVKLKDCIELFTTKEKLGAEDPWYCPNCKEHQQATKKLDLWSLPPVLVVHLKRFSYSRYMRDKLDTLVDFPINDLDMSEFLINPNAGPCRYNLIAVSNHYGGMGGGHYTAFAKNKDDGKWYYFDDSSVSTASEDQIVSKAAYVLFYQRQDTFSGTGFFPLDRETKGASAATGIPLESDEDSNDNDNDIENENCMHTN
Summary of the method: as §1

USP16 = USP16 (UniProt Q9Y5T5)
USP16, sequence (Q9Y5T5 whole entry, looked up): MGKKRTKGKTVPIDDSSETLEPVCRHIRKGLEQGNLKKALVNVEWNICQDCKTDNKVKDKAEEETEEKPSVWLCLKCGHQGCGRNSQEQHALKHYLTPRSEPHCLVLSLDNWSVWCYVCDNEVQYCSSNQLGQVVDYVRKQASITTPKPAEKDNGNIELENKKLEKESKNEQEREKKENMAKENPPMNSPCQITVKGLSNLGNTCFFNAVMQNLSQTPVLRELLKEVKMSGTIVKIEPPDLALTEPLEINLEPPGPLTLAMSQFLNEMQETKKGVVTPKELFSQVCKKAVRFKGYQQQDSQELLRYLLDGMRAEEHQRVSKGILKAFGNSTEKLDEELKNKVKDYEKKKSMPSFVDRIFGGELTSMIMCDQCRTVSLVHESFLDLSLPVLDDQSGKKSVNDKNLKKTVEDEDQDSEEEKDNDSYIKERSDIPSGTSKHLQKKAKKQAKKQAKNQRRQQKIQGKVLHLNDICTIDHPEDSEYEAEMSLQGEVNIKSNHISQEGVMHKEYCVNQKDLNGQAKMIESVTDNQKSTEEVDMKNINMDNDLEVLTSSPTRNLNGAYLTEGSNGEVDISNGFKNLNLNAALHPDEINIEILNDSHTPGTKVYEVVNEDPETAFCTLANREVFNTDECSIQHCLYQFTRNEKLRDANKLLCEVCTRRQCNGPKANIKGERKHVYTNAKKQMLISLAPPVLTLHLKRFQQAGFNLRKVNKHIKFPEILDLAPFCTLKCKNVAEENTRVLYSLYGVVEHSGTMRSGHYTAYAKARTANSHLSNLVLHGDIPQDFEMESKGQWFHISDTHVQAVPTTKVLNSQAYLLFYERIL
Summary of the method: as §1

Measured: log2 ratio of Biotin-Ahx-Ub-VS probe labelling

CN(CCC(O)c1ccc(Br)cc1)C(=O)CCl (stereo not given)
active: OTUD7B -1.37 | UCHL1 -1.61
inactive: OTUD6B -0.0417 | PRPF8 0.169 | PSMD7 -0.221 | UCHL3 -0.26 | UCHL5 -0.331 | USP10 -0.142 | USP15 -0.337 | USP16 0.00689
